# KKLEB tox – cytotoxicity in KKLEB CF airway cells, primary screen, cytotoxicity control for CF NF-kB inhibitor project, cell-based, uHTS, fluorescence assay plates; KKLEB CF airway cells viability, ATPlite luminescence, overnight; active compounds read low; cells stimulated with P. aeruginosa culture filtrate; activity change (cytotoxicity), % at 5 µM; 0.36% of 360,000 active; AID 602141, 2011;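 active = corrected activity change at or below -50% at 5 µM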
# Peg3 prom inh – Peg3 promoter-driven luciferase inhibitors, primary screen, cell-based, HeLa, luciferase luminescence; HeLa PEG-Prom luciferase reporter, overnight; inhibition, % at 20 µM; 1.7% of 360,000 active; AID 588405, 2011;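 active = inhibition of at least 50% at 20 µM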
# HIF-2a block – HIF-2a reporter inhibitors, primary screen, luminescence, 786-0 RCC cells. 786-0 RCC cells HIF-2a reporter, luciferase luminescence, overnight. AID 624352, 2012. inhibition, % at 18.8 µM. 0.72% of 360,000 active;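 active = inhibition of the luminescence signal of 40% or more relative to plate controls, in a single-dose primary screen at 18.75 µM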
# TROY NFkB inh – inhibitors of TROY-driven NF-kB signaling, primary screen, Q293 LMP1-TROYcd cells, NF-kB luciferase, uHTS; AID 1347056, 2019; Q293 LMP1-TROYcd NF-kB luciferase reporter, 4 h; 0.98% of 360,000 active; inhibition, % at 10 µM;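 active = compounds whose plate-normalised and pattern-corrected inhibition of the luciferase reporter signal at the single screening dose is 50% or more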
# TWEAK-Fn14 inh – inhibitors of TWEAK-Fn14 signaling, primary screen, luciferase reporter cells, uHTS; 2% of 360,000 active; inhibition, % at 10 µM; TWEAK-stimulated Fn14 reporter cells, luciferase luminescence, 8 h; in the data active = inhibition above about 50%
# CF NFkB block – inhibitors of PAF-induced NF-kB signaling, primary screen, cell-based, GFP fluorescence, uHTS. 0.86% of 360,000 active. KKLEB NF-kB-GFP reporter, GFP fluorescence overnight. inhibition, % at 5 µM;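 active = at least 50% inhibition at 5 µM, scaled per plate between neutral and stimulator controls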;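 also: PAF is a Pseudomonas aeruginosa culture filtrate used as stimulus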
# Mdm2 MdmX conf – retested Mdm2-MdmX interaction blockers, confirmation, cell-based, luminescence, single concentration, set 2 | shares compounds with HIF-2a block | SaOS-2 split-luciferase Mdm2/MdmX complementation | inhibition, % at 8 µM | 99% of 740 active;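 active = mean inhibition of the luminescence signal across two replicates at or above 26 percent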
# Target sequence (O15151 whole entry, looked up): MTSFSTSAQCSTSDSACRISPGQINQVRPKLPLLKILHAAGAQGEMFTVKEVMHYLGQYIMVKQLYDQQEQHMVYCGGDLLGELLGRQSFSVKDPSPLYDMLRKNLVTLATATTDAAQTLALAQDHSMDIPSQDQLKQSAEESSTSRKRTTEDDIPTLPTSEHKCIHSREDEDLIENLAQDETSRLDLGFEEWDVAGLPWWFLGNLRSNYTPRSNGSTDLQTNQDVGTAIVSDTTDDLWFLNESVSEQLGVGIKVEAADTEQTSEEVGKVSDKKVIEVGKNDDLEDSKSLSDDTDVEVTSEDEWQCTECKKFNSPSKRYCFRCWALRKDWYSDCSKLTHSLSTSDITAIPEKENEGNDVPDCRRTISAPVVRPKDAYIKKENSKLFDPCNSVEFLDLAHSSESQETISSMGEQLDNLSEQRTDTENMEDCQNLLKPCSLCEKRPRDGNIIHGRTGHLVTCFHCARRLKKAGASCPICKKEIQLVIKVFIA
# Target sequence (Q00987 whole entry, looked up): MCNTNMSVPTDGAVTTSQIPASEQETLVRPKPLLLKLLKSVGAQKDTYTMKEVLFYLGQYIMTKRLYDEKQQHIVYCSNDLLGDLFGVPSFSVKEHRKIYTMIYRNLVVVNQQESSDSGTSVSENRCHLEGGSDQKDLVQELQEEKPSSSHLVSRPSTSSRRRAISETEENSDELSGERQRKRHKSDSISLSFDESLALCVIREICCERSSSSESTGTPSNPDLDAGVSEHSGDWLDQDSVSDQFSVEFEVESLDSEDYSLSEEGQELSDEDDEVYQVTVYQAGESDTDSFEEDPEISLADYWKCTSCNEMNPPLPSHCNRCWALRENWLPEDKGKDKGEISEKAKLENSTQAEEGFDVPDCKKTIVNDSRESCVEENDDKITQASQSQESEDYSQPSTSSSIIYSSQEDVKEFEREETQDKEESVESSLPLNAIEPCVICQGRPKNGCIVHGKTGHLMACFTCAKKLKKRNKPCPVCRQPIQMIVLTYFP
# HIF-2a inh conf – HIF-2a reporter inhibitor retest, confirmation, luminescence, 786-0 RCC cells; shares compounds with HIF-2a block; HIF-2a luciferase reporter luminescence, overnight; inhibition, % at 18.8 µM; 56% of 1,800 active;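 active = mean inhibition across four replicates of at least 40 percent at the single tested concentration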
# HIF-1a counter – HIF-1a luciferase reporter signal reduction – MiaPaCa-2 cells, single concentration, counter-screen for HIF-2a inhibitor project, confirmation. shares compounds with HIF-2a block. MiaPaCa-2 HIF-1a luciferase reporter, desferoxamine, overnight. inhibition, % at 18.8 µM. 72% of 1,800 active. AID 651589, 2012;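 active = mean inhibition of the reporter signal across four replicates at the single tested dose of 50% or more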
# A number is an active result; - = inactive; . = not tested or not shown. This is a sample that favours compounds with a hit; in the whole collection about 4% have one here.
SMILES,KKLEB tox,Peg3 prom inh,HIF-2a block,TROY NFkB inh,TWEAK-Fn14 inh,CF NFkB block,HIF-2a inh conf,HIF-1a counter,others
N#C/C(=C\C=C\c1ccccc1[N+](=O)[O-])C(=O)NC1CCCCC1,-,107,84,-,82,-,-,104,Mdm2 MdmX conf=101
COc1cccc(C(=O)/C=C/c2ccc(OCC#N)c(OC)c2)c1,-,107,85,-,84,-,42,105,
COc1ccc(C(=O)NC2CCCc3ccccc32)cc1[N+](=O)[O-] (stereo not given),-,-,-,-,-,-,.,.,
COc1ccc(NS(=O)(=O)c2cc(NC(=O)CCc3ccccc3)ccc2N2CCOCC2)cc1,-,-,-,-,-,-,.,.,
O=C(COC(=O)/C=C/c1ccc(F)cc1)NC1CCCCCC1,-,-,-,-,-,-,.,.,
CN1CCN(Cc2nc3ccccc3c(=O)n2Cc2nc(-c3ccc4ccccc4c3)cs2)CC1,-,105,62,-,-,-,-,106,
OC(c1ccc(-c2ccccc2)cc1)c1ncc(-c2ccccc2)[nH]1 (stereo not given),-,-,-,-,-,-,.,.,
O=C(CCl)N=c1sccn1Cc1ccc(Cl)cc1Cl,-85,-,-,-,55,90,.,.,Mdm2 MdmX conf=103
COc1ccc(CC(=O)OCC(=O)NCc2ccc(F)cc2)cc1,-,-,-,-,-,-,.,.,
CC(=O)Nc1ccc(OS(=O)(=O)c2c(C)cc(C)cc2C)cc1,-,-,50,-,-,-,55,-,
CCN(CC)S(=O)(=O)c1ccc2c(c1)N(CC(=O)Nc1ccc(NC(C)=O)cc1)C(=O)CO2,-,-,-,-,-,-,.,.,
COc1ccc2cc3c(N)nn(C(=O)Cc4c[nH]c5ccccc45)c3nc2c1,-,106,50,67,95,86,-,102,Mdm2 MdmX conf=102
CCc1cc(-c2[nH]ncc2-c2nc3ccccc3n2C)c(O)cc1O,-,-,-,-,-,-,.,.,
O=C(Nc1ccnn1C1CCN(Cc2ccc(CO)o2)CC1)c1cccc(F)c1,-,-,-,-,-,-,.,.,
Cc1nn(-c2ccccc2)c(C)c1NS(=O)(=O)c1ccccc1,-,-,41,-,-,-,-,-,
Cc1c(C(=O)Nc2ccccc2)cnn1-c1ccccc1,-,-,-,-,-,-,.,.,
Cc1noc(/C=C/c2cccnc2)c1[N+](=O)[O-],-,-,48,-,-,-,-,56,
CCC(C(=O)NC(C)(C)C)n1c(-c2ccc3c(c2)OCO3)nc2ccccc21 (stereo not given),.,.,-,.,.,.,.,.,
Cc1cc(C)c(C(=O)/C=C/c2cccc3ccccc23)c(=O)[nH]1,-,96,85,54,95,-,92,105,Mdm2 MdmX conf=103
Cn1c(CNc2ccc(O)cc2)nc2ccccc21,-,-,-,-,-,-,.,.,
C[C@@H](C(O)c1ccccc1)N(C)C(=O)CCc1ccccc1 (stereo not given in full),-,-,-,-,-,-,.,.,
Cc1ccc(C(=O)NC(=S)Nc2ccc(-c3cc4ccccc4oc3=O)cc2)c(C)c1,-,-,81,.,-,-,76,56,
COc1ccc(N=C2C(=Nc3ccc(OC)cc3)N(c3ccc(OC)cc3)C(=S)N2C(=O)c2ccc(OC)cc2)cc1,-,-,-,-,-,-,.,.,
COc1ccc(CC(=O)Oc2ccccc2Cl)cc1S(=O)(=O)N1CCOCC1,-,-,-,-,-,-,.,.,
CCOc1cc(N2CCOCC2)c(OCC)cc1NC(=O)c1cnccn1,-,-,-,-,-,-,.,.,
SMILES,KKLEB tox,Peg3 prom inh,HIF-2a block,TROY NFkB inh,TWEAK-Fn14 inh,CF NFkB block,HIF-2a inh conf,HIF-1a counter,others
O=C(C(=Cc1ccccc1)CN1CCCCC1)c1ccccc1,-84,103,80,-,102,80,98,105,
CC(C)(C)c1ccc(-c2noc(CCC(=O)NCc3ccco3)n2)cc1,-,-,85,-,-,-,92,-,
COc1ccc(C(C)=O)cc1CSc1nnc(-c2ccc(Cl)cc2)n1-c1ccccc1,-,-,41,-,-,-,-,-,
Cc1cccc(NC(=S)N2CCC(NC(=O)c3cccc(F)c3)CC2)c1,-,-,-,-,-,-,.,.,
COc1cccc(C2(C)NC(=O)N(CC(=O)c3cc(C)n(C4CC4)c3C)C2=O)c1 (stereo not given),-,-,-,-,-,-,.,.,
CC(C)(C)NS(=O)(=O)c1ccc2[nH]c3c(c2c1)CCCCC3,-,-,-,-,-,-,.,.,
CCOC(=O)N1CCN(CC(O)COc2ccc3c(c2)CCC3)CC1 (stereo not given),-,-,-,-,-,-,.,.,
CC(C)Oc1ccc(S(=O)(=O)N2CCOCC2)cc1NC(=O)C1=NN(c2ccccc2)C(=O)CC1,-,-,-,-,-,-,.,.,
COC(=O)COc1ccc(S(=O)(=O)N2CCN(c3ccccc3)CC2)cc1,-,-,48,-,-,-,-,-,
C=CCC(Nc1ccccc1)C12C=CC(O1)C(C(=O)OC)=C2C(=O)OC (stereo not given),-,92,92,-,-,-,94,98,
COc1ccccc1C(=O)NC(=O)COC(=O)c1cccc(NC(C)=O)c1,-,-,-,-,-,-,.,.,
CN(C)S(=O)(=O)N1CCC(Oc2cccc(C(=O)NC3CCCCC3)c2)CC1,-,-,-,-,-,-,.,.,
C=CS(=O)(=O)N(Cc1ccccc1Br)[C@H](CO)Cc1ccccc1,-,84,44,-,51,-,-,70,
COc1ccc(Cl)cc1-c1cc(C(=O)NCc2cc(C(F)(F)F)cc(C(F)(F)F)c2)[nH]n1,-,-,-,-,-,-,.,.,
COc1cc(CNC(C)(C)CO)cc(Br)c1OCc1ccccc1,-,-,-,-,-,-,.,.,
NC(=O)C(C(=O)/C=C/c1ccc(Cl)cc1)=C1SCCS1,-,61,-,-,51,-,.,.,Mdm2 MdmX conf=102
